In the supplement of paper PMC6555819:

Assays:
Test in all cases: PBM binding z-score (relative to random genomic background probes); higher = stronger binding; sequences stand for … in GC…GCGATTGACAGCGTAGAATGAAGG
[1] = test system: FXR:RXRa (NR concentration 270 nM, RXRa partner concentration 90 nM)
In short: (§1)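 Each nuclear receptor dimer, without ligand, was incubated for 1 h on custom Agilent 4×180K protein-binding microarrays. Binding was detected with antibodies against each partner (one per run), and scanned fluorescence was regression-normalized. The binding z-scores are referenced to random human genomic background probes.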

[2] = test system: LXRa:RXRa (NR concentration 270 nM, RXRa partner concentration 90 nM)
In short: as §1

[3] = test system: LXRa homodimer (NR concentration 270 nM)
In short: as §1

[4] = test system: LXRb:RXRa (NR concentration 270 nM, RXRa partner concentration 90 nM)
In short: as §1

[5] = test system: LXRb homodimer (NR concentration 270 nM)
In short: as §1

[6] = test system: PPARa:RXRa (NR concentration 270 nM, RXRa partner concentration 90 nM)
In short: as §1

[7] = test system: PPARg:RXRa (NR concentration 180 nM, RXRa partner concentration 90 nM)
In short: as §1

[8] = test system: PPARg:RXRa 270nM:90nM, anti-RXR (NR concentration 270 nM, RXRa partner concentration 90 nM)
In short: as §1

[9] = test system: PPARg:RXRa 30nM:10nM, anti-RXR (NR concentration 30 nM, RXRa partner concentration 10 nM)
In short: as §1

[10] = test system: PPARg:RXRa 90nM:30nM, anti-RXR (NR concentration 90 nM, RXRa partner concentration 30 nM)
In short: as §1

| Sequence | PBM binding z-score [1] | PBM binding z-score [2] | PBM binding z-score [3] | PBM binding z-score [4] | PBM binding z-score [5] | PBM binding z-score [6] | PBM binding z-score [7] | PBM binding z-score [8] | PBM binding z-score [9] | PBM binding z-score [10] |
| --- | --- | --- | --- | --- | --- | --- | --- | --- | --- | --- |
| TCTGCTAGGCCAACGATGGTCAGCTAATCTGCTA | -1.19 | -0.741 | -1.19 | -1.05 | -1.1 | -0.375 | -0.327 | 0.663 | 1.12 | 0.978 |
| TGAATTAGGTTAAAGATCAGGGAACGTGGCGTCG | 0.694 | 0.724 | 0.0716 | 0.548 | 0.342 | 4.09 | 6.76 | 7.47 | 5.99 | 8.06 |
| CCTACTGGGCCCAGGTCATTGATCAGTCAAAGCA | 1.37 | 1.52 | 0.696 | 1.88 | -0.506 | 2.17 | 0.602 | 1.4 | 0.0346 | 0.505 |
| ACTATTAGTTGACTTAGGGGAACCGATACGACGC | 0.255 | 0.123 | 0.277 | 0.421 | 1.27 | 0.0304 | 0.951 | 0.244 | 0.351 | 0.326 |
| AGAATGAGGTTATTAAGATGAGGGAATTGCGGTC | 1.61 | 1.5 | 0.433 | 1.3 | 0.12 | 2.54 | 1.22 | 1.46 | 0.735 | 1.12 |
| TAGCCTAGGTCCTGGGCCAGTATACCACGCGAAC | -0.638 | -1.08 | -0.796 | -0.85 | -1.45 | -0.439 | -0.0172 | -0.469 | -1.04 | -0.662 |
| ATTCAAAGTTCATCTAGGTAACGTAAGATATGCT | 6.71 | 6.24 | 6.17 | 3.99 | 2.84 | 4.52 | 4.18 | 4.51 | 1.84 | 3.39 |
| AGAATGAGGTTACCAAAGATCATGGAAACGCTTG | 2.05 | 6.75 | -0.149 | 3.98 | -0.29 | 3.63 | 2.88 | 2.95 | 1.11 | 2.19 |
| GATACAGGGTCAAGGCCAAAGTACGCGTATTGAT | 6.56 | 4.57 | 0.296 | 4.15 | 0.33 | 5.6 | 6.18 | 5.96 | 2.37 | 4.76 |
| CCTTACGGGTCACTCCAAGTTATAGCATCGGAGT | 4.3 | 4.77 | 0.264 | 2.99 | 0.193 | 4.54 | 3.18 | 3.68 | 1.12 | 2.66 |
| ATCACTAGGTAACAAGTTCAGTGAAAGAGAGGAC | 0.674 | 0.942 | 0.705 | 0.664 | 0.576 | 1.94 | 3.04 | 3.04 | 1.14 | 2.5 |
| AGTCAAAGATCAGGACGAGGTAACGTAAAGCACG | 0.107 | -0.519 | -0.426 | -0.362 | -0.522 | 0.273 | 1.18 | 0.619 | 0.0734 | 0.677 |
| TCTAGATGGTCAAAGGTCACACACTCGAAATGCG | 6.69 | 5.75 | 4.06 | 5.58 | 1.37 | 6.38 | 10.2 | 8.58 | 8.53 | 9.72 |
| TCTATTGGTTGATTAGGGCAACCGAAACAGCGGA | 0.575 | 0.37 | -0.105 | 0.525 | 0.775 | 0.817 | 0.0989 | 1.86 | 3.2 | 2.59 |
| CCTCGGAGGACAACAGGAGGTCGGAGCTGCCAGA | -0.0236 | -0.0275 | -0.149 | -0.236 | -0.893 | 0.19 | -0.122 | -0.445 | -0.792 | -1.05 |
| AGTCGAAGTTCATCTAGGTAACGTAAGATATGCT | 2.95 | 2.8 | 1.21 | 1.62 | 0.0848 | 2.8 | 1.9 | 2.32 | 0.883 | 1.66 |
| CCAAACAGGTGAGAAGGTAACTCAGCCTCGATTA | -0.19 | -0.0558 | -0.189 | -0.138 | -0.392 | 0.653 | 0.64 | 1.22 | 0.297 | 0.598 |
| AGAATGAGGTTATAGGTAGATCAGGGAAGAAAGT | 2.06 | 2.1 | 0.425 | 1.89 | 0.41 | 3.67 | 4.23 | 4.73 | 3.33 | 4.47 |
| ATATATAGGTTACATCCGGGTCATTCAGGCTATG | 3.03 | 5.06 | 2.32 | 3.45 | 1.23 | 4.67 | 6.17 | 5.45 | 2.59 | 4.8 |
| CCAGACATGTGAGAAGGTAACTCAGCCTCGATTA | -0.141 | 0.0863 | 0.298 | -0.057 | 0.106 | -0.106 | 0.462 | -0.748 | -0.305 | -0.419 |
| CAAACTAGGTCACGGTCAAAGTCGGTTTGTGCCA | 5.44 | 4.31 | 1.73 | 3.13 | 0.506 | 5.57 | 9.6 | 7.81 | 5.91 | 7.67 |
| TCAGACGGGTGAAGGTAACTCAGGTACGCAGTCG | 0.211 | 1.12 | -0.137 | 0.138 | -0.885 | 1.02 | 0.625 | 1.66 | 2.83 | 2.17 |
| CCTACTGGGCCATCAGGTCATTTATATCAACGTT | 1.48 | 1.03 | 1.99 | 1.81 | 0.176 | 2.79 | 2.76 | 3.29 | 1.06 | 2.57 |
